# Legend:
# [1] = target: T1, Serine/threonine-protein kinase TBK1 (Homo sapiens) (UniProt Q9UHD2); details: at 10 µM
# T1 sequence (whole entry): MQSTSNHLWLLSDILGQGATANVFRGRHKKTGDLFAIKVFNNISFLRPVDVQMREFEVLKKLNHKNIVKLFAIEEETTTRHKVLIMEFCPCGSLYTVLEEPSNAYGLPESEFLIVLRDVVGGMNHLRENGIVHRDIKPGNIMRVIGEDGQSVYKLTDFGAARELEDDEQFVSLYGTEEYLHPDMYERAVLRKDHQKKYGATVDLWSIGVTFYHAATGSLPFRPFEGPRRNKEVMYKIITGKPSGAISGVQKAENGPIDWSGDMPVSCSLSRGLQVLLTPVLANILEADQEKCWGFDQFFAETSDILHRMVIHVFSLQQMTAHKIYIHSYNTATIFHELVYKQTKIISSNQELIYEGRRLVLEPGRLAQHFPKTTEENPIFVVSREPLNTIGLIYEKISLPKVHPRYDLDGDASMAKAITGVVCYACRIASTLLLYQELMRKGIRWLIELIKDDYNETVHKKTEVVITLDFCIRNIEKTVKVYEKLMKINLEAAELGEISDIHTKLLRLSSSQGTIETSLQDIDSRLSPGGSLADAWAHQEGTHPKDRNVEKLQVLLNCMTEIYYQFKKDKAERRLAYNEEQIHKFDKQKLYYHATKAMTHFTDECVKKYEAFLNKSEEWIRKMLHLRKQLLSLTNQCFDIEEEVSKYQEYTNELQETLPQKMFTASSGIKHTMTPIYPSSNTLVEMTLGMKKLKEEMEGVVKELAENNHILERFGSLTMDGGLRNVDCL
# [2] = target: T2, Inhibitor of nuclear factor kappa-B kinase subunit alpha (Homo sapiens) (UniProt O15111); details: at 1 µM
# T2 sequence (whole entry): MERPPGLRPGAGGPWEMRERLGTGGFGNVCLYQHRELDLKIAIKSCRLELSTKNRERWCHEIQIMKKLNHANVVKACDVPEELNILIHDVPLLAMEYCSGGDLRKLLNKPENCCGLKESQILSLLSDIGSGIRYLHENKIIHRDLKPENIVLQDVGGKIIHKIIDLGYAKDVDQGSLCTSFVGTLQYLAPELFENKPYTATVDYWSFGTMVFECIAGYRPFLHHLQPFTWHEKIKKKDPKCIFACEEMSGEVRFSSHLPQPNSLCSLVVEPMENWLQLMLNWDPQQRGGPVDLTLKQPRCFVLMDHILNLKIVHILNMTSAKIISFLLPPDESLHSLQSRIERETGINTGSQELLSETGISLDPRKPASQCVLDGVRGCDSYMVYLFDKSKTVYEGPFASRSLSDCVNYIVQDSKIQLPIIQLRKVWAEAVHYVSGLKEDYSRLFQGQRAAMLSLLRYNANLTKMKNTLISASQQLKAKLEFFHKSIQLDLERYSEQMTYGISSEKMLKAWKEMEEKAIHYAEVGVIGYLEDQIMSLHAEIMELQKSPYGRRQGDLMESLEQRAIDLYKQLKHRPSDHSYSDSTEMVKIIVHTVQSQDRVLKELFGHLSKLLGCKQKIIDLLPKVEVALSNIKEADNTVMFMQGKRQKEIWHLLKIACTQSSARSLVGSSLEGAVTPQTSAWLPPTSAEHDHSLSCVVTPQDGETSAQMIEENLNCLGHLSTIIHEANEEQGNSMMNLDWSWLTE
# [3] = target: T2, Inhibitor of nuclear factor kappa-B kinase subunit alpha (Homo sapiens); details: at 10 µM
# [4] = target: T3, Inhibitor of nuclear factor kappa-B kinase subunit beta (Homo sapiens) (UniProt O14920); details: at 1 µM
# T3 sequence (whole entry): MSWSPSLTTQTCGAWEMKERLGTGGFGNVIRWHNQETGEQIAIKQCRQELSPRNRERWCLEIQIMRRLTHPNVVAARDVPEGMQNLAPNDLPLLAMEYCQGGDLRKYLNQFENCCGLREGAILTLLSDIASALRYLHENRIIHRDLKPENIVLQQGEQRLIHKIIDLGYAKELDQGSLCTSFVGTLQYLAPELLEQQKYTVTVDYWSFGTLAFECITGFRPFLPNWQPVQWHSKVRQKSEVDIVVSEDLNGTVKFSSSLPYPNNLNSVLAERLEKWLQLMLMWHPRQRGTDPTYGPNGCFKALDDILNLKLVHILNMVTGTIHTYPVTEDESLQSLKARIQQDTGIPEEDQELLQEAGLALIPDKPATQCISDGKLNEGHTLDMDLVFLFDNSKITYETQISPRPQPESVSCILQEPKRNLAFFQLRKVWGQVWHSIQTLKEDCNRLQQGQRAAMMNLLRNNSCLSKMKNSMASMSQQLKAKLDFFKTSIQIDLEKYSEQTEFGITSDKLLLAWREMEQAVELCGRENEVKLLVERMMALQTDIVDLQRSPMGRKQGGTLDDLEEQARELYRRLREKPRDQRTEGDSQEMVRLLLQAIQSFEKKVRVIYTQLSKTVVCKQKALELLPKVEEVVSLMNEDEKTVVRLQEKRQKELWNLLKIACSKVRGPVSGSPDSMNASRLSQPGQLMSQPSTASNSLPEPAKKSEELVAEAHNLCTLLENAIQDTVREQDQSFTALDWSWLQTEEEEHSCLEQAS
# [5] = target: T3, Inhibitor of nuclear factor kappa-B kinase subunit beta (Homo sapiens); details: at 10 µM
# [6] = target: Insulin receptor (Homo sapiens) (UniProt P06213); details: at 1 µM
# Chain of Insulin receptor (Homo sapiens) (P06213 28-758 limits assumed): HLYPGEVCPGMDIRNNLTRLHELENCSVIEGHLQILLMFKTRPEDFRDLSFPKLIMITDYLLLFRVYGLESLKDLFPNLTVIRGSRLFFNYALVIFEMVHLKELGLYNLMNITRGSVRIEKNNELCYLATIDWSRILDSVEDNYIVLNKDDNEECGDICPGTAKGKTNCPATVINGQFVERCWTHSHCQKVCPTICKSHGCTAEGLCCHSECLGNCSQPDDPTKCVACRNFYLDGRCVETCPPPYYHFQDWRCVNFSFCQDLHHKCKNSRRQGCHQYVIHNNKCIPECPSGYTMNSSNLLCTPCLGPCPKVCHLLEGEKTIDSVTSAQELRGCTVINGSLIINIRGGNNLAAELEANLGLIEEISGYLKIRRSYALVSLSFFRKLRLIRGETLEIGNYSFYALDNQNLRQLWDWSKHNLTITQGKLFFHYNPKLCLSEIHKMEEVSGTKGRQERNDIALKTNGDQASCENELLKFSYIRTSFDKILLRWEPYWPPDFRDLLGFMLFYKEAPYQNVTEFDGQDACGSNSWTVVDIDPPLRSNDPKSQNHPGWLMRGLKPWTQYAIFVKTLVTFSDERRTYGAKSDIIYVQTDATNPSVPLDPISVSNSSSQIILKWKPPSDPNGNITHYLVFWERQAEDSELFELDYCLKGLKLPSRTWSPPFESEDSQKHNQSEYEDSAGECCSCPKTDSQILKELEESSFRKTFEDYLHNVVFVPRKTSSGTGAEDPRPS
# Chain of Insulin receptor (Homo sapiens) (P06213 763-1382 limits assumed): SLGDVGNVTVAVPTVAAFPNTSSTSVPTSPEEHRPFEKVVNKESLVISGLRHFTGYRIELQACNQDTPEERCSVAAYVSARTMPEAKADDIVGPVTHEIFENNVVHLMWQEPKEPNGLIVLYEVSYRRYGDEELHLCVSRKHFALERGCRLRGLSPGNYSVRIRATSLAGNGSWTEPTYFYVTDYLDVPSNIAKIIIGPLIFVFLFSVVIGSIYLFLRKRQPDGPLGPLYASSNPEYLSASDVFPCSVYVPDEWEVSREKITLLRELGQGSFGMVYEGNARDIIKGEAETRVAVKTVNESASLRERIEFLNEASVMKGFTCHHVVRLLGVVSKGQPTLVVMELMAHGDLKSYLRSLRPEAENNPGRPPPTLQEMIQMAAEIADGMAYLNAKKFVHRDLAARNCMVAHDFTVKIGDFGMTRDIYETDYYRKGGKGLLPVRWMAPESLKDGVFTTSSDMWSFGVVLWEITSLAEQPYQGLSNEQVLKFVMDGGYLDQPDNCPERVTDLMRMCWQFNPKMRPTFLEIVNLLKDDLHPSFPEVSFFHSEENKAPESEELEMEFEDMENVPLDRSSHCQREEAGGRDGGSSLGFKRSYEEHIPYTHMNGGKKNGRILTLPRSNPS
# [7] = target: Interleukin-1 receptor-associated kinase 1 (Homo sapiens) (UniProt P51617); details: at 1 µM
# Chain of Interleukin-1 receptor-associated kinase 1 (Homo sapiens) (P51617 whole entry, looked up): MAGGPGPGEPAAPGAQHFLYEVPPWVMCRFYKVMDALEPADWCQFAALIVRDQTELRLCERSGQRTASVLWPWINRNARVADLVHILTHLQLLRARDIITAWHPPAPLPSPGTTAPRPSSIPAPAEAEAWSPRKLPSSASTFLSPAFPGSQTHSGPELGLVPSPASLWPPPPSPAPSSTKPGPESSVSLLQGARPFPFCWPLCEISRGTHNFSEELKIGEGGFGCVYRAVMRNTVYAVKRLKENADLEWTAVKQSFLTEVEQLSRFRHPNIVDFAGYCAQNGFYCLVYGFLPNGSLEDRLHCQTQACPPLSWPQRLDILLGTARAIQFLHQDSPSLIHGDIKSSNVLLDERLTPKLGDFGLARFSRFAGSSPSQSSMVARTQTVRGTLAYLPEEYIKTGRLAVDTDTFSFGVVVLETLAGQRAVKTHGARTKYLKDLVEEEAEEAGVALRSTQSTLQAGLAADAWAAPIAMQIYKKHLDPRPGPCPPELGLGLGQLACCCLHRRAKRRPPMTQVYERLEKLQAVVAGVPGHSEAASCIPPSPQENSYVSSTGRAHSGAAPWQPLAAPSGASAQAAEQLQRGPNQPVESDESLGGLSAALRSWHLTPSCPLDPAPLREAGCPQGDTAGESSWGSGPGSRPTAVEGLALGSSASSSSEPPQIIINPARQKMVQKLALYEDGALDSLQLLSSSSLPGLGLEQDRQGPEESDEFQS
# [8] = target: Interleukin-1 receptor-associated kinase 1 (Homo sapiens) (UniProt P51617); details: at 10 µM
# [9] = target: T4, Interleukin-1 receptor-associated kinase 4 (Homo sapiens) (UniProt Q9NWZ3); details: at 1 µM
# T4 sequence (whole entry): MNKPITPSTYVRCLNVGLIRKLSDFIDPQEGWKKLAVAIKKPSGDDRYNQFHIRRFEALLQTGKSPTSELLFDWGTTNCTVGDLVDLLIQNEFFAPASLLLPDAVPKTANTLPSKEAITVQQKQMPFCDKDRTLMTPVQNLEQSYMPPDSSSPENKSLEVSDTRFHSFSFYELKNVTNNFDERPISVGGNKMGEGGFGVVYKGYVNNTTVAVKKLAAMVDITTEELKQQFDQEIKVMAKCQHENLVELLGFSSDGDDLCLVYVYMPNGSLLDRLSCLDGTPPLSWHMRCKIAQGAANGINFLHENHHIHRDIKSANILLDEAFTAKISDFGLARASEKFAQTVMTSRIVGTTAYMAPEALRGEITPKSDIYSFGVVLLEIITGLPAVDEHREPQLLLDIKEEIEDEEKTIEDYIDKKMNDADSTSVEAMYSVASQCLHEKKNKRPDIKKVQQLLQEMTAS
# [10] = target: T4, Interleukin-1 receptor-associated kinase 4 (Homo sapiens); details: at 10 µM
# [11] = target: Insulin receptor (Homo sapiens) (UniProt P06213); details: at 10 µM
# [12] = target: T5, TGF-beta receptor type-1 (Homo sapiens) (UniProt P36897); details: at 10 µM
# T5 sequence (whole entry): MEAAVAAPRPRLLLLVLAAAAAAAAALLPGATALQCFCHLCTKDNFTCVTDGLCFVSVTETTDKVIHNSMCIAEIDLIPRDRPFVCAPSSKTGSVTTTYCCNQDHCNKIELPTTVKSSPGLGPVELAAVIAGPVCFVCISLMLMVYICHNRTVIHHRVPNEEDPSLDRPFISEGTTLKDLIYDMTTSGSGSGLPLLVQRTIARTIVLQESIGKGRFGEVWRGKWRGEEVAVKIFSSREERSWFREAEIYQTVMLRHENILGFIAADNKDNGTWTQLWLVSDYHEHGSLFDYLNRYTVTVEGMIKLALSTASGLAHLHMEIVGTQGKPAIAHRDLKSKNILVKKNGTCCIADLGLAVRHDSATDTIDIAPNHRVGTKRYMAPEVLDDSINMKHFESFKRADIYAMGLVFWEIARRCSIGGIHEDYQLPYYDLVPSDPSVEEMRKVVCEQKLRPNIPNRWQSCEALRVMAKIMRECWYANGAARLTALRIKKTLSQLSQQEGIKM
# [13] = target: Insulin receptor-related protein (Homo sapiens) (UniProt P14616); details: at 1 µM
# Chain of Insulin receptor-related protein (Homo sapiens) (P14616 27-742 limits assumed): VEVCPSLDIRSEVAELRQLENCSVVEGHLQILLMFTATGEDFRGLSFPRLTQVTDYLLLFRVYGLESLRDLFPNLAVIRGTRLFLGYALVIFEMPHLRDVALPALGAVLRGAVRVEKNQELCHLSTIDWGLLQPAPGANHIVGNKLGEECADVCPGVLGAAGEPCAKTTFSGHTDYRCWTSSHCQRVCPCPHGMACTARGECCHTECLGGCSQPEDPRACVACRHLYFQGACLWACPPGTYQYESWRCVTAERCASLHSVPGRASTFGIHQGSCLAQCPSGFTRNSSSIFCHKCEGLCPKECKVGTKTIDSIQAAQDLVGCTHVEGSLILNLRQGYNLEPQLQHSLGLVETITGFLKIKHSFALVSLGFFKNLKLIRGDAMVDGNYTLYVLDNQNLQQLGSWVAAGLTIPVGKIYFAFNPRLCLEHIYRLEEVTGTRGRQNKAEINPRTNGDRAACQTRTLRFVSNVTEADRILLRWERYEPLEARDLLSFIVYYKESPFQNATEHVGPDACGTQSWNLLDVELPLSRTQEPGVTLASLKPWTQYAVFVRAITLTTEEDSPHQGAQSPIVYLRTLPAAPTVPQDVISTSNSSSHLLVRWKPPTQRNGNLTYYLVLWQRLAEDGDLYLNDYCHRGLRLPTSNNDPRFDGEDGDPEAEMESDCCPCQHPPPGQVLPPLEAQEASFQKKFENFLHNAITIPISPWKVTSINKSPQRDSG
# Chain of Insulin receptor-related protein (Homo sapiens) (P14616 747-1297 limits assumed): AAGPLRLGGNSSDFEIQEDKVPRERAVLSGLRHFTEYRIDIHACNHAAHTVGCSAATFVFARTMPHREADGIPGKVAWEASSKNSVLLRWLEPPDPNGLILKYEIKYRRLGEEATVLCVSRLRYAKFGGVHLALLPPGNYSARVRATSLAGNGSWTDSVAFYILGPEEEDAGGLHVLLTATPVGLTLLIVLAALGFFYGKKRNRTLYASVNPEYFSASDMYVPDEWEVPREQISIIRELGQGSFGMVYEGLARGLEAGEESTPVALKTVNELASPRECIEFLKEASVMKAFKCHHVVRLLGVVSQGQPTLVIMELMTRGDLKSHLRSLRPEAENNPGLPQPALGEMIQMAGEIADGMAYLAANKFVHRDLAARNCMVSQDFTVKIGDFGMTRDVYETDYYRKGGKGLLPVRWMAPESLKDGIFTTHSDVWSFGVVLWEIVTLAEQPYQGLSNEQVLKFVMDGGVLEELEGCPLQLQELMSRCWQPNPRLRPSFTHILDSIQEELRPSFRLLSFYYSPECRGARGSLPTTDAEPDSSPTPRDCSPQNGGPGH
# [14] = target: Insulin receptor-related protein (Homo sapiens) (UniProt P14616); details: at 10 µM
# [15] = target: T5, TGF-beta receptor type-1 (Homo sapiens); details: at 1 µM
# [16] = target: Insulin-like growth factor 1 receptor (Homo sapiens) (UniProt P08069); details: at 1 µM
# Chain of Insulin-like growth factor 1 receptor (Homo sapiens) (P08069 31-736 limits assumed): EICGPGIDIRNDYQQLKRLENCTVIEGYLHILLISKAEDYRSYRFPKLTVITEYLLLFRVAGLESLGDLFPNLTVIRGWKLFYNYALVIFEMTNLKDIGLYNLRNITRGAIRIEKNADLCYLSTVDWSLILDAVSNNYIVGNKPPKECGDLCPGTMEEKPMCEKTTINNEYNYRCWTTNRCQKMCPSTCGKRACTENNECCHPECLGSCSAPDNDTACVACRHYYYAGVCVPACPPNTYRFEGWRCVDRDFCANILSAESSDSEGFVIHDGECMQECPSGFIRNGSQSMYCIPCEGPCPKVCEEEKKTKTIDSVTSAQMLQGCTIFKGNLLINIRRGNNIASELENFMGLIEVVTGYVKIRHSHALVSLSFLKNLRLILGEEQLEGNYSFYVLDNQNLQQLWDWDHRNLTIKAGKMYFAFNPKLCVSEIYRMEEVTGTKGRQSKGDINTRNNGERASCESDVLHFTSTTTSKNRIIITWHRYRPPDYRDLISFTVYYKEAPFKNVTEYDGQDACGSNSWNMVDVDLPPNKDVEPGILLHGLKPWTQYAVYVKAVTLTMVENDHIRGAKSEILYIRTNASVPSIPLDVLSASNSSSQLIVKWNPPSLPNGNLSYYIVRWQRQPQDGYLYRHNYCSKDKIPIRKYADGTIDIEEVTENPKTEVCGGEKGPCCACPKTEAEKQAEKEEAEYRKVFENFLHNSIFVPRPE
# Chain of Insulin-like growth factor 1 receptor (Homo sapiens) (P08069 741-1367 limits assumed): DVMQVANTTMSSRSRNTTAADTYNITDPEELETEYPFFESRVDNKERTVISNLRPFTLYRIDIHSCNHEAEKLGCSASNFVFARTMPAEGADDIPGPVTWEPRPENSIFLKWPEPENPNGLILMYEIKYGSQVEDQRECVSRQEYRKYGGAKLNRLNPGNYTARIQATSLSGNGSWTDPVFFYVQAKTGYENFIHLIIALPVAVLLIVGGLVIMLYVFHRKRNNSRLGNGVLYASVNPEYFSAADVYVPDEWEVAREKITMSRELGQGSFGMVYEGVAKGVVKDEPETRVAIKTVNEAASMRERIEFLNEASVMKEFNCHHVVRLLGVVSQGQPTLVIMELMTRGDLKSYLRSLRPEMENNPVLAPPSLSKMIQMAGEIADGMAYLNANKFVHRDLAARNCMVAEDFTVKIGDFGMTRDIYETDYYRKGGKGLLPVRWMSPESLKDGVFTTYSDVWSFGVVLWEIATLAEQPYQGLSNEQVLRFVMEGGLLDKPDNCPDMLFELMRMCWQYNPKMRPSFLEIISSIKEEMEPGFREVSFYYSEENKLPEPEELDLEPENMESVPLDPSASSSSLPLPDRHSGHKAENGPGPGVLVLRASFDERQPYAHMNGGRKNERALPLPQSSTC
# [17] = target: Insulin-like growth factor 1 receptor (Homo sapiens) (UniProt P08069); details: at 10 µM
# [18] = target: T6, Tyrosine-protein kinase ITK/TSK (Homo sapiens) (UniProt Q08881); details: at 1 µM
# T6 sequence (whole entry): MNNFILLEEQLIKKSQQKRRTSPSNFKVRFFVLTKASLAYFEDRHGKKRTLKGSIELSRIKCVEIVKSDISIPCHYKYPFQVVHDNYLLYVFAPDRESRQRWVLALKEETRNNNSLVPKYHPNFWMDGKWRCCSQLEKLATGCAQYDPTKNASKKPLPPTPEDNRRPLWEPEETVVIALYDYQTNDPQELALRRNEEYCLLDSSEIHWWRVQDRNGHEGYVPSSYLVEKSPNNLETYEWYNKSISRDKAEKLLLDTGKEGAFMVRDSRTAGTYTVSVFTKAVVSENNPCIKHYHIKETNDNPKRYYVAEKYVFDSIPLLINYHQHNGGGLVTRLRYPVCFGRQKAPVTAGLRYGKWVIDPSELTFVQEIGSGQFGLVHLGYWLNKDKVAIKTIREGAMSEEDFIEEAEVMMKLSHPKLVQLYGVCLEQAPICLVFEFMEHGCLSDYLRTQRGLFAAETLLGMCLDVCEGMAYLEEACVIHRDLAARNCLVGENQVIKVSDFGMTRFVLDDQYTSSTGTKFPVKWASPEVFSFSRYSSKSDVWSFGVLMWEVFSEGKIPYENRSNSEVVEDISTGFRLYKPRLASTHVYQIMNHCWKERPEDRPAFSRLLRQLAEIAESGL
# [19] = target: Insulin receptor (Homo sapiens) (UniProt P06213); details: at 10 µM; remark: listed apart in the source
# [20] = target: Insulin receptor (Homo sapiens) (UniProt P06213); details: at 1 µM; remark: listed apart in the source
smiles,measurement,setting,value
COc1ccc(-c2cnc3c(-c4ccsc4)cnn3c2)cc1,residual activity,[1],85%
same,residual activity,[2],91%
same,residual activity,[3],90%
same,residual activity,[4],100%
same,residual activity,[5],95%
same,residual activity,[6],91%
same,residual activity,[7],98%
same,residual activity,[8],84%
same,residual activity,[9],124%
same,residual activity,[10],94%
CN([C@@H](Cc1ccc(OS(=O)(=O)c2cccc3cnccc23)cc1)C(=O)N1CCN(c2ccccc2)CC1)S(=O)(=O)c1cccc2cnccc12,residual activity,[6],134%
same,residual activity,[11],84%
CCOc1nc(NC(=O)Cc2cc(OC)ccc2OC)cc(N)c1C#N,residual activity,[1],68%
same,residual activity,[9],81%
same,residual activity,[10],81%
O=C1Cc2c([nH]c3ccc([N+](=O)[O-])cc23)-c2ccccc2N1,residual activity,[1],37%
same,residual activity,[12],65%
same,residual activity,[2],114%
same,residual activity,[3],101%
O=C1NC(=O)C(c2cn(CCCn3ccnc3)c3ccccc23)=C1Nc1ccccc1,residual activity,[1],9%
same,residual activity,[2],112%
same,residual activity,[3],103%
same,residual activity,[7],81%
same,residual activity,[8],76%
same,residual activity,[9],45%
same,residual activity,[10],32%
same,residual activity,[13],135%
same,residual activity,[14],65%
COc1cc2nccc(Oc3ccc(NC(=O)Nc4cc(C)on4)c(Cl)c3)c2cc1OC,residual activity,[1],68%
same,residual activity,[4],104%
same,residual activity,[5],102%
same,residual activity,[7],82%
same,residual activity,[13],102%
same,residual activity,[14],29%
Nc1ncnc2c1cnn2-c1ccccc1,residual activity,[15],92%
same,residual activity,[16],88%
same,residual activity,[17],76%
same,residual activity,[3],85%
same,residual activity,[4],97%
same,residual activity,[5],86%
same,residual activity,[7],93%
same,residual activity,[8],84%
same,residual activity,[10],84%
same,residual activity,[13],135%
same,residual activity,[14],93%
same,residual activity,[18],102%
NC(=O)c1cccc(-c2cc(Nc3ccc(OC(F)(F)F)cc3)ncn2)c1,residual activity,[1],79%
same,residual activity,[2],128%
same,residual activity,[3],149%
same,residual activity,[7],95%
same,residual activity,[8],93%
same,residual activity,[13],139%
same,residual activity,[14],98%
N#Cc1c(NC(=O)c2cccc3ccccc23)sc2c1CCCC2,residual activity,[1],73%
same,residual activity,[17],124%
same,residual activity,[5],100%
same,residual activity,[6],137%
same,residual activity,[19],92%
same,residual activity,[7],94%
same,residual activity,[8],95%
same,residual activity,[9],96%
same,residual activity,[10],72%
same,residual activity,[14],72%
NCCNc1ncc(C(N)=O)c(Nc2cccc(C(F)(F)F)c2)n1,residual activity,[1],54%
same,residual activity,[2],104%
same,residual activity,[3],66%
same,residual activity,[6],115%
same,residual activity,[11],77%
same,residual activity,[20],74%
same,residual activity,[19],34%
same,residual activity,[10],51%
same,residual activity,[13],142%
same,residual activity,[14],55%

# Source: ChEMBL document CHEMBL2218924, “A broad activity screen in support of a chemogenomic map for kinase signalling research and drug discovery” (Biochem J, 2013)
